The results in this text go back to PMC4336329 (PLoS ONE, 2015).

Hit rate of the full screen: of about 310,000 compounds, about 14,000 (4.5%) showed an effect of 50% or more. The effect is printed as a negative number. This excerpt belongs to a sample that is enriched for strong results.
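Further: peak tail current of the secondary pulse compared with the same well before compound.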

For the test, the target named is human ether-à-go-go-related gene (hERG) potassium channel (human, UniProt Q12809). Nature of the test: primary screen, population patch clamp on CHO cells stably expressing hERG; higher = less effect of the substance.
human ether-à-go-go-related gene (hERG) potassium channel, sequence (Q12809 whole entry, looked up): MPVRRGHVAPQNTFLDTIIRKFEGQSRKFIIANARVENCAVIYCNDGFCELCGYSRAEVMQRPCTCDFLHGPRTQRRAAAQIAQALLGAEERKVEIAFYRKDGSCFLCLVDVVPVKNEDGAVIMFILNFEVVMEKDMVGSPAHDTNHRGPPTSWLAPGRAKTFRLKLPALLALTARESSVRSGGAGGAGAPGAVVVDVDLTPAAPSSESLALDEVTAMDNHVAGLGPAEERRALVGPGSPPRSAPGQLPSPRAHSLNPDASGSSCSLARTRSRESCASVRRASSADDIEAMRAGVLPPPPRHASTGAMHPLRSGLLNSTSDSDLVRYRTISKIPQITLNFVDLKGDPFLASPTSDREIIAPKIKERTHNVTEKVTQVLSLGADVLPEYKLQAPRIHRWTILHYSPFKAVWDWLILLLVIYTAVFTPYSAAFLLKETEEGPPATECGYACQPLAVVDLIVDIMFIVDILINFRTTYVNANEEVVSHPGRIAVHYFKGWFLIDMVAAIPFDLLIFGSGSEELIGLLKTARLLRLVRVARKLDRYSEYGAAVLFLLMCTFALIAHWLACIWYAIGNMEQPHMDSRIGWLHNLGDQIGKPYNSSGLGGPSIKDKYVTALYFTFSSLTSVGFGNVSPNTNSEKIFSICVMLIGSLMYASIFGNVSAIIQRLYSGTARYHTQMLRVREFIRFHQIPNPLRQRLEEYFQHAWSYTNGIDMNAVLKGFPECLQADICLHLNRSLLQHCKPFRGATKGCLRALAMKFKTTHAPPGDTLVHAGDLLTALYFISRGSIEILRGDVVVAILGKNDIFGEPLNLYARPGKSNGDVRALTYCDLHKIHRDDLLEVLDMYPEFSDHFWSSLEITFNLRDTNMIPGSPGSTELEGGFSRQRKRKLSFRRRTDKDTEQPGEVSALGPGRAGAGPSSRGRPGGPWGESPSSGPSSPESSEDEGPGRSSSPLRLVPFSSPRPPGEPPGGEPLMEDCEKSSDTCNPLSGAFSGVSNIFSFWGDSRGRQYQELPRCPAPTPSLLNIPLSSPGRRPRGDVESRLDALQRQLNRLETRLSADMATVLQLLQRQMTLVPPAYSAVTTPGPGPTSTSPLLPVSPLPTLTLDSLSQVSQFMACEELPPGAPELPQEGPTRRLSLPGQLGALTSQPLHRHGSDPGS
Take `CC(=O)N1c2ccccc2C(C)(C)C2CCC(C)CC21` (stereo not shown): the “hERG current change (%, negative = inhibition) at 10uM” value worked out at -8.9%.

On to `Cc1cc(NC(=O)c2ccccc2)n(-c2ccccc2)n1`, for which the “hERG current change (%, negative = inhibition) at 10uM” value was 30.8%.

On to `CCOc1cc(N2CCOCC2)c(OCC)cc1NC(=O)c1nc2nc(C)cc(C)n2n1`, for which the “hERG current change (%, negative = inhibition) at 10uM” value worked out at 18.4%.

For the compound `O=C(CS(=O)(=O)c1ccccc1)Nc1nc(-c2ccccc2)cs1`, the “hERG current change (%, negative = inhibition) at 10uM” value was -51.9%.

For `CC(=O)c1c(O)cc(C)n(Nc2nc(C)cc(C)n2)c1=O`, the “hERG current change (%, negative = inhibition) at 10uM” value is 1.83%.

As to `CCOC(=O)C(C)Oc1ccc2c(-c3cccc([N+](=O)[O-])c3)cc(=O)oc2c1` (stereo not shown), the “hERG current change (%, negative = inhibition) at 10uM” value was -62.4%.

Consider `Cn1c(=O)[nH]c(=O)c2c1nc(CN(Cc1ccccc1)Cc1ccccc1)n2CCN1CCOCC1`, for which the “hERG current change (%, negative = inhibition) at 10uM” value is listed as -16.6%.

As to `COc1ccc(C(=O)C2CCCN(Cc3ccon3)C2)cc1OC` (stereo not shown), the “hERG current change (%, negative = inhibition) at 10uM” value is on record as 11.2%.

Regarding `C#CCOCCOCCOCCNc1nc(N2CCOCC2)nc(N2CCN(C(=O)CCCCCCCCCCNC(=O)[C@H](CO)n3cc(CCCSC)nn3)CC2)n1`, the “hERG current change (%, negative = inhibition) at 10uM” value is reported as -0.214%.

For the compound `O=C(c1ccco1)N1CCN(S(=O)(=O)c2ccc3c(c2)OCCO3)CC1`, the “hERG current change (%, negative = inhibition) at 10uM” value stood at -0.283%.

As for `CCOc1ccc(Cn2ccnc2CCl)cc1[N+](=O)[O-]`, the “hERG current change (%, negative = inhibition) at 10uM” value was -33.2%.

As for `CC(C)c1ccc(S(=O)(=O)N2CCN(C(=O)CN3C(=O)NC(C)(c4ccccc4)C3=O)CC2)cc1` (stereo not shown), the “hERG current change (%, negative = inhibition) at 10uM” value is on record as -31.6%.

For the compound `CN(C)C(=O)c1noc2cc([N+](=O)[O-])ccc12`, the “hERG current change (%, negative = inhibition) at 10uM” value was -12%.

For the compound `Cc1c(C)c2ccc(OCC(=O)NCCCn3ccnc3)c(C)c2oc1=O`, the “hERG current change (%, negative = inhibition) at 10uM” value is reported as -32.7%.

In the case of `COc1ccc(Nc2ccnc3ccccc23)cc1.Cl`, the “hERG current change (%, negative = inhibition) at 10uM” value was -33.8%.

Regarding `O=C(O)CCCCCNC(=O)CSc1nnc(-c2ccco2)n1-c1ccccc1`, the “hERG current change (%, negative = inhibition) at 10uM” value is given as 11.9%.

On to `O=C(c1ccccc1)c1ccc(NCCCn2ccnc2)c([N+](=O)[O-])c1`, for which the “hERG current change (%, negative = inhibition) at 10uM” value is recorded as -81.3%.

Take `Cc1nn(Cc2ccccc2)c(Cl)c1/C=C/C(=O)OC(C)C(=O)N1CCCC1` (stereo not shown): the “hERG current change (%, negative = inhibition) at 10uM” value is 18.7%.

As to `O=[N+]([O-])c1ccc(-[n+]2c(-c3ccccc3)cc(-c3ccccc3)cc2-c2ccccc2)cc1.[O-][Cl+3]([O-])([O-])[O-]`, the “hERG current change (%, negative = inhibition) at 10uM” value is recorded as 4.73%.

Turning to `O=C(c1ccc(Cn2cnnn2)cc1)N1CCCC(Nc2ccc(F)cc2)C1` (stereo not shown), the “hERG current change (%, negative = inhibition) at 10uM” value is -0.196%.

As for `CCOc1ccc(S(=O)(=O)Nc2ccc(C(=O)NCC(c3ccco3)N3CCCCC3)cc2)cc1` (stereo not shown), the “hERG current change (%, negative = inhibition) at 10uM” value came to -25.1%.

On to `COc1ccc(CN2CCC(C(=O)Nc3ccc(Oc4cccnc4)cc3)CC2)cc1`, for which the “hERG current change (%, negative = inhibition) at 10uM” value was -69.3%.

With `CC(OC(=O)CCC(=O)c1ccccc1)C(=O)Nc1ccc(F)cc1` (stereo not shown), the “hERG current change (%, negative = inhibition) at 10uM” value was -284%.

On to `COc1ccc(-n2c(CN3CCC(C)CC3)nc3ccc([N+](=O)[O-])cc3c2=O)c(OC)c1`, for which the “hERG current change (%, negative = inhibition) at 10uM” value was 4.93%.

As for `CCN(c1ccccc1)S(=O)(=O)c1ccc(C(=O)N(CCN(C)C)c2nc3c(F)cc(F)cc3s2)cc1.Cl`, the “hERG current change (%, negative = inhibition) at 10uM” value is -54.7%.

As to `CCOC(=O)c1ccccc1NC(=O)c1ccc(NS(C)(=O)=O)cc1`, the “hERG current change (%, negative = inhibition) at 10uM” value is recorded as -54.7%.

In the case of `Fc1cccc(-c2cc3nc4c(c(N5CCOCC5)n3n2)CCCC4)c1`, the “hERG current change (%, negative = inhibition) at 10uM” value is listed as -24.1%.

As to `Cc1ccc(S(=O)(=O)N(C)C)cc1NC(=S)N1CCc2ccccc21`, the “hERG current change (%, negative = inhibition) at 10uM” value is 11.5%.

Take `COc1ccc2c(CC(=O)NC(Cc3ccc(Cl)cc3)C(=O)O)cc(=O)oc2c1C` (stereo not shown): the “hERG current change (%, negative = inhibition) at 10uM” value is 3.13%.

Take `CC1Sc2ccc(S(=O)(=O)CCC(=O)Nc3ccccc3Cl)cc2NC1=O` (stereo not shown): the “hERG current change (%, negative = inhibition) at 10uM” value is reported as 4.08%.

On to `COc1ccc(C(=O)N2CCN(c3ccc(N4CCOCC4)nn3)CC2)cc1OC`, for which the “hERG current change (%, negative = inhibition) at 10uM” value came to 8.55%.

On to `COC(=O)C1C(=O)CC(C)(O)C(C(=O)OC)C1/C=C/c1ccccc1` (stereo not shown), for which the “hERG current change (%, negative = inhibition) at 10uM” value is on record as -15.6%.

Turning to `COc1ccc2c(c1)CCCN2S(=O)(=O)c1ccc(Cl)cc1`, the “hERG current change (%, negative = inhibition) at 10uM” value is listed as 9.65%.

Regarding `CCn1c(SCC(=O)NC2CCS(=O)(=O)C2)nnc1-c1ccccc1` (stereo not shown), the “hERG current change (%, negative = inhibition) at 10uM” value is listed as 5.49%.

Consider `O=C(Cn1nnc(-c2ccccc2NC(=O)c2ccco2)n1)Nc1ccccc1`, for which the “hERG current change (%, negative = inhibition) at 10uM” value is 16.1%.

As for `Cc1csc(SC(C)C(=O)Nc2ccc3c(c2)OCCO3)n1` (stereo not shown), the “hERG current change (%, negative = inhibition) at 10uM” value is 6.25%.

Turning to `CN(C)S(=O)(=O)NCC1CCCN(Cc2ccc(-c3ccccc3)cc2)C1` (stereo not shown), the “hERG current change (%, negative = inhibition) at 10uM” value is listed as -50.8%.

Consider `N#CC1=C(SCc2ccc(C#N)cc2)N=C(N)C(c2nc(-c3ccccc3)cs2)C12CCCCC2` (stereo not shown), for which the “hERG current change (%, negative = inhibition) at 10uM” value turned out to be 12.3%.

With `O=C(N/N=C/c1cn(-c2ccccc2)nc1-c1cc2ccccc2o1)c1c[nH]c2ccccc12`, the “hERG current change (%, negative = inhibition) at 10uM” value was 13.2%.

Take `COc1ccc(/C=C/C(=O)NCCCN2CCCCCC2)cc1`: the “hERG current change (%, negative = inhibition) at 10uM” value was -58.3%.

Regarding `CCCOc1ccc(CN(CCO)CCO)cc1C(=O)OC`, the “hERG current change (%, negative = inhibition) at 10uM” value is listed as 6.82%.

For `CCN(CC(=O)NCc1ccc(Cl)cc1)C(=O)c1cccc(S(=O)(=O)Nc2ccc(OC)cc2)c1`, the “hERG current change (%, negative = inhibition) at 10uM” value turned out to be -0.458%.

In the case of `CN(Cc1ccccc1F)C(=O)c1ccc(NS(=O)(=O)c2ccc3[nH]c(=O)[nH]c3c2)cc1`, the “hERG current change (%, negative = inhibition) at 10uM” value was 6.14%.

On to `COc1ccc(Cl)cc1NC(=O)CSc1nnc(COc2ccccc2)n1N`, for which the “hERG current change (%, negative = inhibition) at 10uM” value is reported as -5.96%.

As for `COCC1CCCCN1Cc1cn(-c2ccccc2)nc1-c1ccc2c(c1)OCO2` (stereo not shown), the “hERG current change (%, negative = inhibition) at 10uM” value was -37.1%.

With `CC1CN(C2=Nc3cccc4cccc2c34)CC(C)O1` (stereo not shown), the “hERG current change (%, negative = inhibition) at 10uM” value was -47.6%.

Regarding `CS(=O)(=O)N(CC(=O)Nc1ccc(F)cc1)C1CCCCC1`, the “hERG current change (%, negative = inhibition) at 10uM” value is given as 12.6%.

Regarding `COc1cc(/C=N\NC(=O)c2ccc(Cn3nc([N+](=O)[O-])c(Cl)c3C)o2)ccc1O`, the “hERG current change (%, negative = inhibition) at 10uM” value is reported as -70.4%.

With `O=c1c(-c2nnc(SCc3ccc(Cl)cc3Cl)o2)cccn1Cc1ccccc1`, the “hERG current change (%, negative = inhibition) at 10uM” value is on record as -62.5%.

For the compound `Cc1nc2cc(C(F)(F)F)ccc2n1C1CCN(Cc2nnnn2Cc2cccs2)CC1`, the “hERG current change (%, negative = inhibition) at 10uM” value was -36.6%.

As for `O=C(CS(=O)(=O)c1cn(CC(=O)N2CCOCC2)c2ccccc12)Nc1ccccc1`, the “hERG current change (%, negative = inhibition) at 10uM” value worked out at 8.09%.

As for `CCN(CC)S(=O)(=O)c1ccc2c(c1)oc(=O)n2CC(=O)N(C)C1CCCCC1`, the “hERG current change (%, negative = inhibition) at 10uM” value was -11.9%.
